Test results taken from PubChem BioAssay (NCI).
Compounds without any hit were thinned out: in the full panel of roughly 79,000, 15% have a hit. Calls of active or inactive are those of the source. Cut-off read from the data, not from the text of the source: active = growth inhibition above about 70%; inactive = the rest.

Legend:
[1] = NCI Yeast Anticancer Drug Screen. Data for the rad52 strain (AID 147);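 note: 0% = growth of vehicle-treated control cultures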; details: S. cerevisiae rad52 mutant growth inhibition, hits give high values
Procedure, shortened: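 Measured: yeast growth inhibition. System: strain with a defined DNA damage repair alteration. Reference: vehicle-treated control cultures.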

[2] = NCI Yeast Anticancer Drug Screen. Data for the wt1 strain (AID 149);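 note: 0% = growth of vehicle-treated wt1 cultures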; details: S. cerevisiae wt1 strain (SPY 50644) growth inhibition, hits give high values
Procedure, shortened: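 Readout: yeast growth inhibition, normalised to vehicle controls, in the wt1 strain exposed to test compounds.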

[3] = NCI Yeast Anticancer Drug Screen. Data for the mgt1 strain (AID 153); details: S. cerevisiae mgt1 mutant growth inhibition, hits give high values
Procedure, shortened: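 After exposure of the mgt1 yeast mutant to compound, growth was measured and reported as inhibition compared with vehicle controls.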

[4] = NCI Yeast Anticancer Drug Screen. Data for the rad50 strain (AID 155);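 note: 0% = growth of vehicle-only cultures of the same strain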; details: S. cerevisiae rad50 strain growth inhibition, hits give high values
Procedure, shortened: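 Compounds were tested on a yeast strain with an engineered DNA damage repair alteration; the reported value is growth inhibition normalised to vehicle treatment.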

[5] = NCI Yeast Anticancer Drug Screen. Data for the mec2-1 strain (AID 157); details: S. cerevisiae mec2-1 strain, hits give high values
Procedure, shortened: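 Test agents were screened against the mec2-1 yeast strain, with defined DNA repair or cell cycle alteration. Growth was scored as inhibition against vehicle-only controls.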

[6] = NCI Yeast Anticancer Drug Screen. Data for the rad14 strain (AID 159);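 note: 0% = growth of vehicle-treated control cultures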; details: S. cerevisiae rad14 strain growth inhibition, hits give high values
Procedure, shortened: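 Compound-treated yeast with a defined DNA-repair lesion; growth inhibition normalised to vehicle-treated cultures.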

[7] = NCI Yeast Anticancer Drug Screen. Data for the sgs1 mgt1 strain (AID 161);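 note: 0% = growth of cultures given vehicle only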; details: S. cerevisiae sgs1 mgt1 strain, hits give high values
Procedure, shortened: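 Genetically altered yeast, compound exposure, growth inhibition relative to vehicle.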

[8] = NCI Yeast Anticancer Drug Screen. Data for the CLN2oe strain (AID 163);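 note: 0% = growth of vehicle-only control cultures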; details: S. cerevisiae CLN2oe strain, hits give high values
Procedure, shortened: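 Here, growth inhibition in a cell-cycle-altered yeast strain after compound exposure was quantified against vehicle control growth.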

[9] = NCI Yeast Anticancer Drug Screen. Data for the cln2 rad14 strain (AID 165);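 note: 0% = growth equal to vehicle treated cultures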; details: S. cerevisiae cln2 rad14 strain, hits give high values
Procedure, shortened: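 Growth of compound-exposed yeast (cln2 rad14 genotype) measured and expressed as inhibition relative to vehicle.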

[10] = NCI Yeast Anticancer Drug Screen. Data for the bub3 strain (AID 167); details: S. cerevisiae bub3 mutant strain, hits give high values
Procedure, shortened: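 Growth of a checkpoint-deficient yeast mutant is measured after compound exposure. Values represent inhibition relative to vehicle.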

[11] = NCI Yeast Anticancer Drug Screen. Data for the wt2 strain (AID 169);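 note: 0% = growth of vehicle-treated yeast cultures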; details: S. cerevisiae wt2 strain growth inhibition, hits give high values
Procedure, shortened: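 Genetically defined yeast strains from a DNA-repair/cell-cycle panel were used. Compound-exposed yeast growth was measured, and the inhibition was calculated relative to vehicle treatment.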

[12] = NCI Yeast Anticancer Drug Screen. Data for the mlh1 strain (AID 171);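 note: 0% = growth of vehicle-treated control cultures of the same strain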; details: S. cerevisiae mlh1 strain growth inhibition, hits give high values
Procedure, shortened: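 Here the genetically defined yeast mutant is grown with each compound, and the extent to which its growth falls below that of vehicle-exposed cells is reported.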

[13] = NCI Yeast Anticancer Drug Screen. Data for the mlh1 rad18 strain (AID 175); details: S. cerevisiae mlh1 rad18 strain growth inhibition, hits give high values
Procedure, shortened: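 In this whole-cell yeast screen, a strain with altered DNA damage repair is challenged with compound, and its growth is measured against matched vehicle-treated controls.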

[14] = NCI Yeast Anticancer Drug Screen. Data for the rad18 strain (AID 177); details: S. cerevisiae rad18 mutant growth inhibition, hits give high values
Procedure, shortened: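 Screen uses a yeast strain with a defined lesion in DNA damage repair; compound effect is read as loss of growth compared to untreated vehicle cultures.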

[15] = NCI Yeast Anticancer Drug Screen. Data for the rad50EPP+ strain (AID 151);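 note: 0% = growth of vehicle-treated control cultures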; details: S. cerevisiae rad50 mutant strain, hits give high values
Procedure, shortened: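 One strain with a rad50 alteration (rad50EPP+) was compound-treated, its growth then compared to that of vehicle controls.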

[16] = NCI Yeast Anticancer Drug Screen. Data for the sgs1 strain (AID 173);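 note: 0% = growth of vehicle-only control cultures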; details: S. cerevisiae sgs1 mutant, hits give high values
Procedure, shortened: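 Relative growth inhibition, referenced to vehicle, was determined in a yeast strain with a defined alteration affecting DNA damage repair or cell cycle control after compound exposure.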

[17] = at 5.0 µM (retest, dose inferred, filed as 0.5)
[18] = at 50.0 µM (retest, dose inferred, filed as 5.0)

Measured: growth inhibition

NC(N)=N/N=C\c1c2ccccc2cc2ccccc12
inactive: [1]; at 1.2 µM -73% | [1]; at 3.7 µM -78% | [1]; at 11.0 µM -50% | [1]; at 33.0 µM 27% | [2]; at 1.2 µM -38% | [2]; at 3.7 µM -29% | [2]; at 11.0 µM -29% | [2]; at 33.0 µM -27% | [3]; at 1.2 µM -38% | [3]; at 3.7 µM -54% | [3]; at 11.0 µM -34% | [3]; at 33.0 µM 3% | [4]; at 1.2 µM -16% | [4]; at 3.7 µM -17% | [4]; [17] 22% | [4]; at 11.0 µM -8% | [4]; at 33.0 µM 36% | [4]; [18] 66% | [4]; at 50.0 µM 17.1% | [5]; at 1.2 µM -58% | [5]; at 3.7 µM -37% | [5]; [17] 18% | [5]; at 11.0 µM -45% | [5]; at 33.0 µM -10% | [5]; [18] 42% | [5]; at 50.0 µM 36.9% | [6]; at 1.2 µM -50% | [6]; at 3.7 µM -41% | [6]; at 11.0 µM -45% | [6]; at 33.0 µM 9% | [7]; [17] 8% | [7]; [18] 47% | [7]; at 50.0 µM 33.6% | [8]; at 1.2 µM -29% | [8]; at 3.7 µM 6% | [8]; at 11.0 µM -4% | [8]; at 33.0 µM 18% | [9]; [17] -2% | [9]; [18] 25% | [9]; at 50.0 µM 1.85% | [10]; at 1.2 µM -43% | [10]; at 3.7 µM -55% | [10]; [17] 3% | [10]; at 11.0 µM -59% | [10]; at 33.0 µM -44% | [10]; [18] 14% | [10]; at 50.0 µM 21% | [11]; at 1.2 µM -47% | [11]; at 3.7 µM -64% | [11]; at 11.0 µM -59% | [11]; at 33.0 µM -35% | [12]; at 1.2 µM -61% | [12]; at 3.7 µM -45% | [12]; at 11.0 µM -44% | [12]; at 33.0 µM 11% | [13]; [17] 29% | [14]; at 1.2 µM -74% | [14]; at 3.7 µM -68% | [14]; at 11.0 µM -51% | [14]; at 33.0 µM -30%
active: [1]; at 100.0 µM 94% | [2]; at 100.0 µM 95% | [3]; at 100.0 µM 95% | [4]; at 100.0 µM 94% | [5]; at 100.0 µM 93% | [6]; at 100.0 µM 95% | [8]; at 100.0 µM 78% | [10]; at 100.0 µM 75% | [11]; at 100.0 µM 96% | [12]; at 100.0 µM 93% | [13]; [18] 81% | [13]; at 50.0 µM 72.7% | [14]; at 100.0 µM 95%

C[C@@H]1C[C@H]2[C@@H]3CCC4=CC(=O)C=C[C@]4(C)[C@@]3(Cl)[C@@H](Cl)C[C@]2(C)[C@@]1(O)C(=O)COP(=O)(O)O
inactive: [1]; at 1.2 µM -1% | [1]; at 3.7 µM -3% | [1]; at 11.0 µM 6% | [1]; at 33.0 µM 1% | [1]; at 100.0 µM 3% | [15]; at 1.2 µM -3% | [15]; at 3.7 µM -8% | [15]; at 11.0 µM -3% | [15]; at 33.0 µM 3% | [15]; at 100.0 µM 5% | [3]; at 1.2 µM 11% | [3]; at 3.7 µM 5% | [3]; at 11.0 µM 3% | [3]; at 33.0 µM 8% | [3]; at 100.0 µM 2% | [4]; at 1.2 µM 4% | [4]; at 3.7 µM -10% | [4]; [17] 2% | [4]; at 11.0 µM 3% | [4]; at 33.0 µM 7% | [4]; [18] 19% | [4]; at 50.0 µM -34.1% | [4]; at 100.0 µM 8% | [5]; at 1.2 µM -3% | [5]; at 3.7 µM -3% | [5]; [17] 17% | [5]; at 11.0 µM 0% | [5]; at 33.0 µM -3% | [5]; [18] 5% | [5]; at 50.0 µM -36.9% | [5]; at 100.0 µM 1% | [6]; at 1.2 µM -1% | [6]; at 3.7 µM 0% | [6]; at 11.0 µM -2% | [6]; at 33.0 µM -2% | [6]; at 100.0 µM 1% | [7]; [17] -14% | [7]; [18] 6% | [7]; at 50.0 µM -30.8% | [8]; at 1.2 µM -10% | [8]; at 3.7 µM -3% | [8]; at 11.0 µM 7% | [8]; at 33.0 µM -1% | [8]; at 100.0 µM -6% | [9]; [17] 41% | [9]; [18] -23% | [9]; at 50.0 µM 26.1% | [10]; at 1.2 µM 2% | [10]; at 3.7 µM -1% | [10]; [17] -20% | [10]; at 11.0 µM 2% | [10]; at 33.0 µM 0% | [10]; [18] -8% | [10]; at 50.0 µM -42.2% | [10]; at 100.0 µM -3% | [11]; at 1.2 µM -2% | [11]; at 3.7 µM -2% | [11]; at 11.0 µM -2% | [11]; at 33.0 µM -2% | [11]; at 100.0 µM -3% | [12]; at 1.2 µM 2% | [12]; at 3.7 µM 3% | [12]; at 11.0 µM 0% | [12]; at 33.0 µM 8% | [12]; at 100.0 µM 12% | [16]; at 1.2 µM 0% | [16]; at 3.7 µM -3% | [16]; at 11.0 µM -2% | [16]; at 33.0 µM -1% | [16]; at 100.0 µM -1% | [13]; [17] 9% | [13]; [18] 1% | [13]; at 50.0 µM -18.3% | [14]; at 1.2 µM -4% | [14]; at 3.7 µM -5% | [14]; at 11.0 µM 1% | [14]; at 33.0 µM 7% | [14]; at 100.0 µM 7%
